HSF1 activator = increases HSF-1 driven luciferase reporter signal; AID 504408; actives 1.7% (n = 300,000); activation, % at 9 µM; NIH3T3-HGL HSF-1 luciferase reporter, MG132, 8 h; 100% = twice DMSO control signal;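 active = mean replicate activation of at least 50% with a set share of replicates each reaching 50%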;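 note: 0% = median of the neutral control wells and 100% = twice that signal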
HSF1 inh = HSF1 inhibition | NIH3T3-HGL HSE-luciferase, MG132-induced, luminescence 8 h; active compounds read low | activity change, negative = inhibition, % at 7.5 µM (by protocol) | actives 0.77% (n = 300,000) | AID 2098;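 active = more than half of replicate wells show activity change below -50%, luminescence cut by over half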;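 note: luciferase reports HSF-1 transcriptional activity via heat shock element; 0% = median of DMSO wells and -100% = zero luminescence signal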
esBAF inh = SWI/SNF esBAF complex inhibition | actives 2% (n = 350,000) | mouse ES cells, Bmi1-luciferase knock-in reporter, 24 h; 100% = twice the neutral-well signal | AID 602393 | reporter increase, % at 12.5 µM; in the data active = activation above about 40%;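 note: 0% = median of the plate's neutral control wells and 100% = double that signal; a rise in the Bmi1 reporter signal indicates esBAF inhibition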
Vif inh = blocks HIV Vif function; HEK293T cells, Vif self-association by quenched fluorescence, imaging, 24 h; inhibition, % at 7.49 µM; actives 0.35% (n = 340,000); AID 602346; in the data active = inhibition above about 50%, passing the limit was not always enough
An asterisk follows results filed as active. Only some compounds are listed: those with a hit (about 3.4% of all), similar ones and a draw of the others.

For CN1C(=O)c2cc(NC(=O)c3cccs3)ccc2OC[C@H]2O[C@H](CC(=O)N3CCCCC3)CC[C@H]21 the results were esBAF inh -5.
For CC=Cc1ccc2n(c1=O)C[C@@H]1N[C@H]2[C@H](C(=O)NC2CCCCC2)[C@H]1CO (mixture of isomers) the results were esBAF inh -2.
For CCCNC(=O)C[C@@H]1CC[C@@H]2[C@H](COc3ccc(NC(=O)NC(C)C)cc3C(=O)N2C)O1 the results were esBAF inh -6.
`O=C1c2ccccc2C(=O)N1OS(=O)(=O)c1ccc(F)cc1` gave HSF1 activator 7, HSF1 inh -4, esBAF inh 1 and Vif inh -17.
For CCn1c(SCC(=O)Nc2cc(C)on2)nnc1-c1ccc(OC)cc1 the results were HSF1 activator 1, HSF1 inh -13 and Vif inh 50*.
CC[n+]1c(/C=C/c2ccc(N(C)C)cc2)ccc2ccccc21 was read as HSF1 activator 8, HSF1 inh 3 and Vif inh -1.
Screening Cc1ccc(CNC(=O)CS(=O)(=O)Cc2nc(-c3ccc(C)cc3)oc2C)cc1 returned HSF1 activator -8, HSF1 inh -5, esBAF inh 2 and Vif inh -16.
For C[C@@H]1CCCCO[C@H](CN(C)S(=O)(=O)c2cn(C)cn2)[C@@H](C)CN([C@@H](C)CO)C(=O)c2cc(NC(=O)CCCN(C)C)ccc2O1 the results were esBAF inh -3.
`Cc1ccc(-c2cc(-c3ccccc3[N+](=O)[O-])[nH]n2)c(O)c1` gave HSF1 activator 39, HSF1 inh 14, esBAF inh 70* and Vif inh -12.
`O=C(c1ccccc1)C(CCC(CN1CCOCC1)C(=O)c1ccccc1)CN1CCOCC1` (configuration not stated) gave HSF1 activator 86*, HSF1 inh 64, esBAF inh -74 and Vif inh 25.
COc1ccc(NC(=O)COC(=O)COc2cccc(Br)c2)cc1OC was read as HSF1 activator 6, HSF1 inh 0, esBAF inh -4 and Vif inh -5.
For O=Cc1s/c(=N\S(=O)(=O)c2ccccc2)n(CCCCl)c1Cl the results were HSF1 activator 60*, HSF1 inh 44 and Vif inh 57*.
For c1ccc(-c2nc(-c3cccnc3)cs2)cc1 the results were HSF1 activator 21, HSF1 inh 9, esBAF inh 52* and Vif inh -1.
Screening Cc1cc(C)c(NC(=O)Nc2ccc3c(c2)OCO3)c(C)c1 returned HSF1 activator -80, HSF1 inh -75*, esBAF inh 14 and Vif inh -3.
For CCn1c(CSc2nc3ccccc3s2)nc2ccccc21 the results were HSF1 activator 76*, HSF1 inh 58, esBAF inh 17 and Vif inh 2.
`O=C(OC1CCOC1=O)c1cc(Cl)ccc1[N+](=O)[O-]` (configuration not stated) gave HSF1 activator 58*, HSF1 inh 19 and Vif inh -7.
`Cc1cccc(CN(C)C[C@H]2OCc3cn(nn3)CCCC(=O)N([C@H](C)CO)C[C@@H]2C)c1` gave esBAF inh 2.
For Cc1cc(C)c2nc(N3CCN(C(=O)c4ccco4)CC3)sc2c1 the results were HSF1 activator 16, HSF1 inh 15, esBAF inh 54* and Vif inh -1.
Screening CCN(CCO)c1nc(SC)nc2c1sc1nc(-c3ccco3)c3c(c12)CCC3 returned HSF1 activator 58*, HSF1 inh 36, esBAF inh -4 and Vif inh -10.
Screening COC(=O)c1ccc(N=NN2CCCCCC2)cc1 returned HSF1 activator 75*, HSF1 inh 32 and Vif inh 2.
Screening O=C(Nc1ccccc1)c1nnn(Cc2ccccc2)c1NC(=O)C(F)(F)F returned HSF1 activator 23, HSF1 inh 4, esBAF inh 56* and Vif inh -4.
Screening COc1ccc(/C=C/C(=O)c2cc(F)ccc2OC(=O)c2ccccc2)cc1OC returned HSF1 activator -11, HSF1 inh -11 and esBAF inh -19.
O=C(Nc1ccc(S(=O)(=O)N2CCOCC2)cc1)c1ccc(Cl)cc1Cl was read as HSF1 activator -74, HSF1 inh -67*, esBAF inh -8 and Vif inh 12.
`CNC[C@@H]1Oc2ccc(NS(=O)(=O)c3cn(C)cn3)cc2C(=O)N([C@H](C)CO)C[C@@H]1C` gave esBAF inh -4.
For O=C(CSc1ccccn1)Nc1ccc2c(c1)CCC2 the results were HSF1 activator 16, HSF1 inh 28, esBAF inh 77* and Vif inh 0.

High-throughput results (PubChem BioAssay)
